# The supplement of paper PMC11732987, “Enantioselective OTUD7B fragment discovery through chemoproteomics screening and high-throughput optimisation” (Communications Chemistry, 2025)
# Values without a mark were called inactive.
# Legend:
# Test in all cases: log2 ratio of Biotin-Ahx-Ub-VS probe labelling (fragment/DMSO); higher = less target engagement (more negative = stronger competition), active = hit call of the paper (q ≤ 0.05, log2 ratio ≤ -1)
# Details in all cases: compound concentration: 200 uM; treatment time: 3 h
# USP19 = biological target: T1, USP19 (UniProt O94966)
# T1 sequence (whole entry): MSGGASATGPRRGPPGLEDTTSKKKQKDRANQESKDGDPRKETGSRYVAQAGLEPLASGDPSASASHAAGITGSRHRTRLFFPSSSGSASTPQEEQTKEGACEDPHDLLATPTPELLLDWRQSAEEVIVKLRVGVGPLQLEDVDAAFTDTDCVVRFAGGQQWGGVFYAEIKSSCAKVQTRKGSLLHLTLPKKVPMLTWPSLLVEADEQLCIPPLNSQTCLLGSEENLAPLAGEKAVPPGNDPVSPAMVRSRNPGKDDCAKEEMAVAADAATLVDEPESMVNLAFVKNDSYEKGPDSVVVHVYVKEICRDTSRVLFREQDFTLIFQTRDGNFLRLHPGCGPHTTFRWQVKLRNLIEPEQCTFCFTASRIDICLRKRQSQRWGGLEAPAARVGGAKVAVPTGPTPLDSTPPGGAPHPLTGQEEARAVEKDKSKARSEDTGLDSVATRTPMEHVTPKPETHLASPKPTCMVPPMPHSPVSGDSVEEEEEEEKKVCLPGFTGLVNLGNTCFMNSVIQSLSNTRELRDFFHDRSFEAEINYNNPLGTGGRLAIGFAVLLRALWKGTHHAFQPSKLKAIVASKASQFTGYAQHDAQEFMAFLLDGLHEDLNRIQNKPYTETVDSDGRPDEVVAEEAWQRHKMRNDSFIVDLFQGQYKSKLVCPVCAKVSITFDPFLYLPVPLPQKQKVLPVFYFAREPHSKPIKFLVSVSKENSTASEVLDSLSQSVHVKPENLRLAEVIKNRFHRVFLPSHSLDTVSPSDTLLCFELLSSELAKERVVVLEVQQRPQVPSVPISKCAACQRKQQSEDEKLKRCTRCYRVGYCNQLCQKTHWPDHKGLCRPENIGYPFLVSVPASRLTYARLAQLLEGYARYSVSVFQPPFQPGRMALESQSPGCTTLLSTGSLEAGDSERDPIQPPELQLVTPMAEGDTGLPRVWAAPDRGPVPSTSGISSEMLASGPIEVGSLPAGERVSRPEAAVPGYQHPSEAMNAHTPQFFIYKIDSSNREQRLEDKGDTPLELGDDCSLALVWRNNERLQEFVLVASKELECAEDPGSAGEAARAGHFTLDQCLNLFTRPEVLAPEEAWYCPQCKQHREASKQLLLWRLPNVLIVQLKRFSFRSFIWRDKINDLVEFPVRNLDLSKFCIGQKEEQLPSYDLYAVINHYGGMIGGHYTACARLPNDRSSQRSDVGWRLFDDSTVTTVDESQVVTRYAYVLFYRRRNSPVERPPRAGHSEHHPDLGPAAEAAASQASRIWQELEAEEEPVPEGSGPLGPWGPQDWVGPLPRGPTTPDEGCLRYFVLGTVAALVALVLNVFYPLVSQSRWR
# In short: (§1)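 HEK293T lysate in Tris/CHAPS/IGEPAL buffer with protease inhibitors (495 µg per sample) was given fragment at 200 µM or vehicle for 3 h, in triplicate. It then received Biotin-Ahx-Ub-VS at 0.5 µM final for 1 h. Labelled DUBs were NeutrAvidin-enriched, digested with LysC and trypsin, and run by diaPASEF LC-MS/MS. Values are average log2 fragment/vehicle ratios by unpaired t-test on global-median-normalised Spectronaut quantities of proteins with ≥2 unique peptides.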
# USP22 = biological target: T2, USP22 (UniProt Q9UPT9)
# T2 sequence (whole entry): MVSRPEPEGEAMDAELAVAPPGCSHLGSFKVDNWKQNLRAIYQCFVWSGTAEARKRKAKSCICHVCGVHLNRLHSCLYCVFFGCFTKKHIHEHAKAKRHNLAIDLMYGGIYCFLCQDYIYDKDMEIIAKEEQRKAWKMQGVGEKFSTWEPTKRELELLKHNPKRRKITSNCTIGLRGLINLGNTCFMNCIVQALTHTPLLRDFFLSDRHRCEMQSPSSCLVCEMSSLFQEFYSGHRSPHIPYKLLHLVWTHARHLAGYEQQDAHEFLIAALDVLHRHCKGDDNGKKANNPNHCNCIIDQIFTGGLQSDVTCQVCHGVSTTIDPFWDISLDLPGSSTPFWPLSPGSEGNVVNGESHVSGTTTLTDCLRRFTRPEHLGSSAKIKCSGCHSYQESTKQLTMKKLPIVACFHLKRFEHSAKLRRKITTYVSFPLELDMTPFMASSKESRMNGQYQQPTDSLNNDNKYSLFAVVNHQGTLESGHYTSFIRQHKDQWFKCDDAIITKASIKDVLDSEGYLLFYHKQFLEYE
# In short: as §1
# USP24 = USP24 (UniProt Q9UPU5)
# In short: as §1
# USP25 = biological target: T3, USP25 (UniProt Q9UHP3)
# T3 sequence (whole entry): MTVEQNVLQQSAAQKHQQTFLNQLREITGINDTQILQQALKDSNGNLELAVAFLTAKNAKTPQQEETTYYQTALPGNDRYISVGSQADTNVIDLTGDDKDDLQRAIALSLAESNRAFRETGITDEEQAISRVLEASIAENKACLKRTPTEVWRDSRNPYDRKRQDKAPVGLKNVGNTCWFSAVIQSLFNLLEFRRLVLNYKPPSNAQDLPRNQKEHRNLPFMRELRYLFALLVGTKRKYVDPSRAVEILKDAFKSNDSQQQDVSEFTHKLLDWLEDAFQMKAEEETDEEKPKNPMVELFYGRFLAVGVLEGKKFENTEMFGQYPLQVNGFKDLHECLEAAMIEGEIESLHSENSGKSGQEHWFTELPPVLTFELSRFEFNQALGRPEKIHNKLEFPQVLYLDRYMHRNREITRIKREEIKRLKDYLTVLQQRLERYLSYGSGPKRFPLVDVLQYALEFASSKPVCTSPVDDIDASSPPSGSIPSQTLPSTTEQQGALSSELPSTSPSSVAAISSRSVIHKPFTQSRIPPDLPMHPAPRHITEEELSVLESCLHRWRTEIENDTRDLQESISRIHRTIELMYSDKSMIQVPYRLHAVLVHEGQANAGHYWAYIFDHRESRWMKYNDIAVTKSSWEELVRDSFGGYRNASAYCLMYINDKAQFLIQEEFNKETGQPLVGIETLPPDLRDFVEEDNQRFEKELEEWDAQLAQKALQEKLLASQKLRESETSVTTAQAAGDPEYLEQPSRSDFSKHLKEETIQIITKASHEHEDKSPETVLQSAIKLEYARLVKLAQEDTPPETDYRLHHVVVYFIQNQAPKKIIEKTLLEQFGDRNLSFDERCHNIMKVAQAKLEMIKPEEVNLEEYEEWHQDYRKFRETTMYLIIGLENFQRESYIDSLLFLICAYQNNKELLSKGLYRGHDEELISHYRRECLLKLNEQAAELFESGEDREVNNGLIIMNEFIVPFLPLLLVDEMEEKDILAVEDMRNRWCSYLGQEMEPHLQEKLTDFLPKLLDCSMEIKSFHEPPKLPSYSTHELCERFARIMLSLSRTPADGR
# In short: as §1
# USP28 = biological target: T4, USP28 (UniProt Q96RU2)
# T4 sequence (whole entry): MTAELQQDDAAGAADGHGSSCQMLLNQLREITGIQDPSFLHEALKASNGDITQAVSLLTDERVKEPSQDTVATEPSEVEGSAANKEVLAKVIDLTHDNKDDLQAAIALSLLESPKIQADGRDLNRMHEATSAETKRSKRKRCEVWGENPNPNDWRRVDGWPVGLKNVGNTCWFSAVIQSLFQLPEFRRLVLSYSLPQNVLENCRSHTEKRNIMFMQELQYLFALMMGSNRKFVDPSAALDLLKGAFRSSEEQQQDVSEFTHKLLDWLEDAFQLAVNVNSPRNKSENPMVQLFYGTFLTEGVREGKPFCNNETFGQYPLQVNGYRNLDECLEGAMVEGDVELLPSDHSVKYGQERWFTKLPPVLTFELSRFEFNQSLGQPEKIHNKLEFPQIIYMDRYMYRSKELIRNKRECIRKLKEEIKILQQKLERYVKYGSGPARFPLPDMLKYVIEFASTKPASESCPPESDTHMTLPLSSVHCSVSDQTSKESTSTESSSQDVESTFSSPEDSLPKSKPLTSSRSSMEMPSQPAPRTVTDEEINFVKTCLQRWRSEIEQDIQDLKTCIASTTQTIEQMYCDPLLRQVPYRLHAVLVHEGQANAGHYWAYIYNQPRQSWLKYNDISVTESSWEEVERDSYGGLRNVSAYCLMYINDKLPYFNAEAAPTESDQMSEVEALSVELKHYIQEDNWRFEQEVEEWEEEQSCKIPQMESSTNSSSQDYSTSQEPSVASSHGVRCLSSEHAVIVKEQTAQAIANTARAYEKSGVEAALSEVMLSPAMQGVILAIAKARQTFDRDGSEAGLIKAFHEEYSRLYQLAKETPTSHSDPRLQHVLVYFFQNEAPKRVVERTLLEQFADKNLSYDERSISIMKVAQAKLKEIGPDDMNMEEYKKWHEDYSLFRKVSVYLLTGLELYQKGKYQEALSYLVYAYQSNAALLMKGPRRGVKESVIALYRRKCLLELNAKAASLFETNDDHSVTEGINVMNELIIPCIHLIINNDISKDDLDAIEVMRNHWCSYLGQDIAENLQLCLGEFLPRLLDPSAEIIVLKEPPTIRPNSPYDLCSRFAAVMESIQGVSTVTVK
# In short: as §1
# USP24, sequence (Q9UPU5 whole entry): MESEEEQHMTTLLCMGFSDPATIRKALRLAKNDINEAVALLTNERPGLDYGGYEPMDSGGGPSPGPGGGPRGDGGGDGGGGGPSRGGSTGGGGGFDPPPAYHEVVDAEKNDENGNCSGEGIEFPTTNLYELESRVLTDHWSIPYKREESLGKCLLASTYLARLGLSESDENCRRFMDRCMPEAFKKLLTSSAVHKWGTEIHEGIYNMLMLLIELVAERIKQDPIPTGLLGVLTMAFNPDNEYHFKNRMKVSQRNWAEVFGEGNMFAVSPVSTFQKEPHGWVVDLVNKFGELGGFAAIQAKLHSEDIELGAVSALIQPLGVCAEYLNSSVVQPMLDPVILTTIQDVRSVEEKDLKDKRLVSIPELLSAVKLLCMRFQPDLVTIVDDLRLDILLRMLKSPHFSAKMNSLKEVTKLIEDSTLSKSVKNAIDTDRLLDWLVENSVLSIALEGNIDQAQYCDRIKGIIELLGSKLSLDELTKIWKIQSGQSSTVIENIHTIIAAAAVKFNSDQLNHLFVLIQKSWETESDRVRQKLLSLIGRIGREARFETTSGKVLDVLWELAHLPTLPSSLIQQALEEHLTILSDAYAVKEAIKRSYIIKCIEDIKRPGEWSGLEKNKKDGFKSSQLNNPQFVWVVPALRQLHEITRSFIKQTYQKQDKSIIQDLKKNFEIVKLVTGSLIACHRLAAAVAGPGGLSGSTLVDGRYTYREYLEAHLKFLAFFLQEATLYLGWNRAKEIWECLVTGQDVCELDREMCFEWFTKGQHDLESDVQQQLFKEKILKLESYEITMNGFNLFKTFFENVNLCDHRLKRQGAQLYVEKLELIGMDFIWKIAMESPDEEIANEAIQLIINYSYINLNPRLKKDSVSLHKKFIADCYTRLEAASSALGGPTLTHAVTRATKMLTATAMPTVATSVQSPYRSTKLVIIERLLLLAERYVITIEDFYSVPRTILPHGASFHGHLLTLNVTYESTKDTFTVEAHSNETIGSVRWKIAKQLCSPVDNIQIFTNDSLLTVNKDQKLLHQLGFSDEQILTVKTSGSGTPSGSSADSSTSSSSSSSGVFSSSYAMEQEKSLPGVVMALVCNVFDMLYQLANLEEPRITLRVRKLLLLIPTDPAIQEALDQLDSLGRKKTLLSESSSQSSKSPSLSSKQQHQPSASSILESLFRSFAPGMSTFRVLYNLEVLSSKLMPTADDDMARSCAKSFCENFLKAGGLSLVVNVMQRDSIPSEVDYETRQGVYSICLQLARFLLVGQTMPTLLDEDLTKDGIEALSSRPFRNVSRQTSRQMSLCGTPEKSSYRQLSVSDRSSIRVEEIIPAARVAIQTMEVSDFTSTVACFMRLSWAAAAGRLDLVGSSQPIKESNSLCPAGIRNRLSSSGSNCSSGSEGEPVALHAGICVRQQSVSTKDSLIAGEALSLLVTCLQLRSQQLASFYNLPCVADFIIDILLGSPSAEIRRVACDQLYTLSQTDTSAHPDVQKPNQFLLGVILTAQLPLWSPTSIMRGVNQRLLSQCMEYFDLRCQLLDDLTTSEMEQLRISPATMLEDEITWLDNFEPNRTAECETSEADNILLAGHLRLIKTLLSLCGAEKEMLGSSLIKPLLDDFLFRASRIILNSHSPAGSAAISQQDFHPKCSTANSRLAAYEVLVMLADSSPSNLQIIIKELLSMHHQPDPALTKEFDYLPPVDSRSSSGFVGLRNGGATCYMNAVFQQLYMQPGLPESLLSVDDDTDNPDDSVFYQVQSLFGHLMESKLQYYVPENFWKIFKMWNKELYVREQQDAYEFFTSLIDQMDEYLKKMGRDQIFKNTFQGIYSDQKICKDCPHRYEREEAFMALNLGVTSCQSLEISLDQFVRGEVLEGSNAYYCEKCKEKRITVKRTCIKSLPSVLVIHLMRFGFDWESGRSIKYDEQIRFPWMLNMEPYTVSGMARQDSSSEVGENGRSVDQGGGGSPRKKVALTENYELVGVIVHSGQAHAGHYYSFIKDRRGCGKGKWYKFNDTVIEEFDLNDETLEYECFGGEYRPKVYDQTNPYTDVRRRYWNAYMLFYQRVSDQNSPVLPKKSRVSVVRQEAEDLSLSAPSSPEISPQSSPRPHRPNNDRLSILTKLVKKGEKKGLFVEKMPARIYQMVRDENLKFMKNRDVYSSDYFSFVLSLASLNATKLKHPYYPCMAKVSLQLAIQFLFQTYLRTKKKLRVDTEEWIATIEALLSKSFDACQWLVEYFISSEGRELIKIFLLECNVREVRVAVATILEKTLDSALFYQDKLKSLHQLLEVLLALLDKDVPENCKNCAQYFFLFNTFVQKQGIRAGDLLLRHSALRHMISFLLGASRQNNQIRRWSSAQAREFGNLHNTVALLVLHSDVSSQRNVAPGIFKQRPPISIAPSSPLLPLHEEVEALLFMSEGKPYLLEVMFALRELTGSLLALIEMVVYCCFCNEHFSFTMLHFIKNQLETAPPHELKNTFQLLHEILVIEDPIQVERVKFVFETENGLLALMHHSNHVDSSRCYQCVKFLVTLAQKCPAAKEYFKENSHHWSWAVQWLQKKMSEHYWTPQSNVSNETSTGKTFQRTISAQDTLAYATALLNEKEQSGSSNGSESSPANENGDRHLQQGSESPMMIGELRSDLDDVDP
smiles,measurement,setting,value
N#Cc1ccc(Cl)cc1NC(=O)CCl,log2 ratio of Biotin-Ahx-Ub-VS probe labelling,USP19,-0.121
same,log2 ratio of Biotin-Ahx-Ub-VS probe labelling,USP22,0.184
same,log2 ratio of Biotin-Ahx-Ub-VS probe labelling,USP24,-0.83
same,log2 ratio of Biotin-Ahx-Ub-VS probe labelling,USP25,-0.912
same,log2 ratio of Biotin-Ahx-Ub-VS probe labelling,USP28,-1.49 (active)
